From PubChem BioAssay (Tox21)
Results filed as inconclusive are left out. A call without a number means that no potency is given here. Active and inactive are the calls of the source. Calls follow the shape of the full dose curve.

target: Muscarinic acetylcholine receptor M1 (Homo sapiens) (UniProt P11229); test: Cholinergic receptor muscarinic 1 (CHRM1) small molecule antagonists, cell-based qHTS assay (AID 1963588); details: CHRM1-CHO antagonist mode, calcium flux fluorescence; series mostly up to 61.5 µM; also: nearly all actives have a fitted effect of over 40% in size
Sequence (P11229 whole entry, looked up): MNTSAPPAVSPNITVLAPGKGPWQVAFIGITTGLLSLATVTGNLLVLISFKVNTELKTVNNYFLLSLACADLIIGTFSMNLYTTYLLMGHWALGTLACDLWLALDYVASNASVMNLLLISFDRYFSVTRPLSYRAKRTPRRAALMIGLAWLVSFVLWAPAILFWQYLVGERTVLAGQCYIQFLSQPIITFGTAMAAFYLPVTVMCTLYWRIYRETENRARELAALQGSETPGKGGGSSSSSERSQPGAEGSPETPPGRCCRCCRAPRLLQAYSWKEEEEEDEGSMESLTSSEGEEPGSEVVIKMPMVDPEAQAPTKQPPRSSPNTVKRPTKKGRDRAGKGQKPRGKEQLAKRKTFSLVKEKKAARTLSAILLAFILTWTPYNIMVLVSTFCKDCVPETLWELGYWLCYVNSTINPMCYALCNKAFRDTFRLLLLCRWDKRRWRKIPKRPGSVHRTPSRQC
From the text: National Center for Advancing Translational Sciences [NCATS]
Division of Preclinical Innovation [DPI]
U.S. Environmental Protection Agency [EPA]
National Institutes of Environmental Health Sciences [NIEHS]
National Toxicology Program [NTP]
U.S. Food and Drug Administration [FDA]
The CHRM1 is a muscarinic receptor. This receptor plays a crucial role in learning and memory processes and has long been identified as a promising therapeutic target for the improvement of cognitive decline in Alzheimer's disease (AD). The CHRM1-CHO cell line stably expressing human muscarinic acetylcholine receptor M1 (CHRM1) can be used for screening agonists and antagonists of interactions between CHRM1 and its ligands. The CHRM1-CHO Calcium Flux Assay is a homogeneous fluorescence-based assay for detecting the intracellular calcium level using FDSS kinetic plate reader system.
Tox21 Assay Protocol Summary:
CHRM1-CHO cells were dispensed at 1000 cells/3uL/well in 1536-well black-clear bottom plates using a Multidrop Dispenser. After the assay plates were incubated at a 37 C/5% CO2 incubator for 18 h, 3 uL of Dye Loading Buffer was transferred to the assay plate by a Flying Reagent Dispenser. The assay plates were incubated at 37 C for 1h. For antagonist mode, 23 nL of compounds dissolved in DMSO, positive controls or DMSO only was transferred to the assay plate by a pin tool. After 5 min incubation at room temperature, 1.5 uL of acetylcholine at 50nM was added to each well. The fluorescence intensity in the plates was measured using FDSS 7000EX kinetic plate reader for 3 min at 1 sec intervals. Each test compound was measured at 15 concentrations in three independent runs.

| SMILES | Potency |
| --- | --- |
| O=C(O[C@@H]1Cc2c(O)cc(O)cc2O[C@@H]1c1cc(O)c(O)c(O)c1)c1cc(O)c(O)c(O)c1 | inactive |
| CC(=O)OCc1ccccc1 | inactive |
| O=S(=O)(O)CCCN1CCOCC1 | inactive |
| O=C1C=CC(=O)O1 | inactive |
| CCC/C=C/CO | inactive |
| CC(C)(C)OC(=O)c1cccc(N)c1 | inactive |
| Cc1ccc(CO)cc1 | inactive |
| O=C1c2ccccc2C(=O)C1c1ccc2cc(S(=O)(=O)O)cc(S(=O)(=O)O)c2n1 | inactive |
| NCCC(O)(P(=O)(O)O)P(=O)(O)O | inactive |
| CCOc1cc(NC(C)=O)ccc1C(=O)OC | inactive |
| O=c1cc(CO)occ1O | inactive |
| CCN(CC)CCNC(=O)c1ccc(NC(C)=O)cc1 | inactive |
| OCCOc1ccc(OCCO)cc1 | inactive |
| CCCCOCCCC | inactive |
| CC(O)C(C)O (stereo not given) | inactive |
| C=CC(C)(O)CCC=C(C)C (stereo not given) | inactive |
| Clc1ccc2c(Cl)ccnc2c1 | inactive |
| O=c1[nH]c2ccc(Cl)cc2o1 | inactive |
| CCN(CC)C(=O)C1CN2CCc3cc(OC)c(OC)cc3C2CC1OC(C)=O (stereo not given) | inactive |
| CCN1CCC[C@H]1CNC(=O)c1c(O)c(Cl)cc(Cl)c1OC | inactive |

| SMILES | Potency |
| --- | --- |
| CC(=O)N1CCN(c2ccc(O)cc2)CC1 | inactive |
| CC(=O)c1ccccc1N | inactive |
| CCCCN(CCO)CCO | inactive |
| COc1cccc(OC)c1C(=O)O | inactive |
| C[C@@H](O)[C@H]1C(=O)N2C(C(=O)O)=C([C@H]3CCCO3)S[C@H]12 | inactive |
| CC(C)(C)c1ccc(O)c(O)c1 | inactive |
| IC(I)I | inactive |
| CCOC(=O)c1c(C)n(C)c2ccc(O)cc12 | inactive |
| CC1=CC(C)C(C=O)CC1 (stereo not given) | inactive |
| O=Nc1ccc(Nc2ccccc2)cc1 | inactive |
| C1COC1 | inactive |
| CCC(COC(=O)CCS)(COC(=O)CCS)COC(=O)CCS | inactive |
| COc1ccc(C)cc1 | inactive |
| O=C(CCNNC(=O)c1ccncc1)NCc1ccccc1 | inactive |
| CCC(=O)OC(C)c1ccccc1 (stereo not given) | inactive |
| CCCCCCCCCC/C=C/C#N | inactive |
| CNCCS(=O)(=O)O | inactive |
| N#CCc1cccc(C(F)(F)F)c1 | inactive |
| CC(C=O)Cc1ccc(C(C)(C)C)cc1 (stereo not given) | inactive |
| CC(=O)OCCOCCOCCOC(C)=O | inactive |
